Anesthetic bind – binds horse apoferritin like a general anesthetic; 350,000 tested, 0.074% active; apoferritin/1-aminoanthracene competitive binding, fluorescence; Potency, µM (series often up to 77.5 µM), inactives show at the top dose activity change, negative = displacement, actives largely listed as inhibitors; AID 485281; further: potency means the concentration at half of the fitted maximal effect; on the % scale 0 is the no-effect control and ±100 the full control effect; nearly all actives have a fitted effect of over 20% in size
Target sequence (P02791 2-175 limits assumed): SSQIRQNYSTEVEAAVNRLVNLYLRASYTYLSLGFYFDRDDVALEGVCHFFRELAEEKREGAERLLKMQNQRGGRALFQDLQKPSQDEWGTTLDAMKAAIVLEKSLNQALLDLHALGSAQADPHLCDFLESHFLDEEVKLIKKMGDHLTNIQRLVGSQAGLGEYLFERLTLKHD
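10 uM apoferritin + 50% sat. 1-AMA, PBS; cpd 10 min RT; Ex380/Em535 endpoint; normalized to free probe vs complex; 4-param Hill fit; propofol titration as pos. ctrl.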
LDHA inh – LDHA (human) enzyme inhibition; activity change, % (values are at about 110 or 230 µM); 480,000 tested, 0.15% active; purified LDHA, NADH/diaphorase-resazurin fluorescence; hits give low values; P00338; in the data active means activity change below about -30%; inconclusive means mostly about -25% to -30%;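 further: plate controls were DMSO wells for no effect and wells without enzyme for full effect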
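Resorufin fluorescence (ex540/em590), read at 0 and 20 min after diaphorase/resazurin addition, reports the NADH left after a 5 min room-temperature reaction of 2 nM human LDH5 with 0.06 mM NADH and 0.2 mM pyruvate.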
Epigenetic reg – derepresses silenced GFP reporter in murine cells; murine LDR cells, GFP reporter derepression, 30 h; AID 1865; 280,000 tested, 0.2% active; Potency, µM (titrated, usually from 53.9 µM), for inactives: at the highest dose GFP activation, hits mostly activators; further: potency means the concentration at half of the fitted maximal effect; % of control where 0% means no effect; nearly all actives have a fitted effect of over 60% in size
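Readout is the number of GFP-expressing murine LDR cells, counted by cytometry following washing. Cells were treated with compound for 30 h at 37 C; the stably integrated CMV-GFP locus is normally silent.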
Vif-A3F inh – inhibitors of Vif-A3F interaction; HeLa A3F-eYFP + Vif (tagged APOBEC3F with the HIV-1 protein that degrades it), YFP fluorescence increase; Potency, µM (series often up to 46.1 µM), for the others: top-dose activity, negative = active; 390,000 tested, 0.2% active; AID 602313; further: potency means the concentration at half of the fitted maximal effect; % of control where 0% means no effect; nearly all actives have a fitted effect of over 65% in size
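Fluorescence increase (Ex 488/Em 500-530) after overnight compound treatment at 37 deg C flags inhibition of Vif-driven A3F-eYFP loss in stable HeLa A3F-eYFP/Vif cells seeded overnight beforehand.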
Vif-A3G inh – Vif-A3G binding inhibition; Q9HC16; HeLa A3G-eYFP + Vif (tagged APOBEC3G with the HIV-1 protein that degrades it), YFP fluorescence, overnight; Potency, µM (doses to about 46.1 µM), for inactives: at the top dose activity, negative = active, most hits filed as inhibitors; 410,000 tested, 0.076% active; further: potency means the concentration at half of the fitted maximal effect; on the % scale 0 is the no-effect control and ±100 the full control effect; nearly all actives have a fitted effect of over 60% in size
Target sequence (Q9HC16 whole entry, looked up): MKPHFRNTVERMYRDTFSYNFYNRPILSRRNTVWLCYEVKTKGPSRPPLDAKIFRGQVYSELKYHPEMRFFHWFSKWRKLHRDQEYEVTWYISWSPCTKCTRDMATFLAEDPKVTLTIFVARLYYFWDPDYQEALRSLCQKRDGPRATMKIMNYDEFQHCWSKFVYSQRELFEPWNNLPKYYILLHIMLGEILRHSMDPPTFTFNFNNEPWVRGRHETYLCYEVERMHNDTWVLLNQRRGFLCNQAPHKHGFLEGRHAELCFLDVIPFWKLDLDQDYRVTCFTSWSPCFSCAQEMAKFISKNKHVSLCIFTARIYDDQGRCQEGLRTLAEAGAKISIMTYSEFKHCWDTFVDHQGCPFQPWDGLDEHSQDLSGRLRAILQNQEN
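HeLa cells stably expressing Vif and C-terminally eYFP-tagged A3G, seeded overnight at 37 deg C, then exposed to compound by pintool overnight at 37 deg C. Rise in yellow fluorescence (Ex 488/Em 500-530, Acumen) marks blocked Vif-driven A3G degradation.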
An asterisk follows results filed as active; ? = inconclusive; nt = no result shown; ! = a repeat was not active. The list is not random: actives were taken first. Their share in the collection is about 0.49%. Unless noted, the call rests on the fitted dose curve; in most records, active means well fitted curve in the direction sought with a large enough effect; inconclusive means small, poorly fitted or top-dose-only effect, or another doubt; inactive means no such curve, though single readings can be large; an effect the other way counts as inactive or inconclusive.

SMILES | Anesthetic bind | LDHA inh | Epigenetic reg | Vif-A3F inh | Vif-A3G inh
CCOC(=O)c1cnc(-n2nc(C)cc2C)nc1NNc1nc(-c2ccccc2)cc(-c2ccccc2)n1 | 0.3% | -6.6 | 0.0% | 7.08µM* | 1.0%
CC1=CC(C)(C)Nc2ccc(OC(=O)CCN3C(=O)c4ccccc4C3=O)cc21 | ? | 4.0 | ? | ? | 11.2µM*
CN(C)S(=O)(=O)c1cccc(S(=O)(=O)Nc2cccc(C#N)c2)c1 | nt | 2.7 | nt | nt | nt
O=C(Nc1cccc(C(=O)OCc2cc(=O)n3nc(C4CC4)sc3n2)c1)c1cccc(Cl)c1 | 4.8% | -3.6 | 15.8µM* | -4.8% | -5.2%
CCCSc1ncc(Cl)c(C(=O)Nc2sc3c(c2C(N)=O)CCCC3)n1 | -3.1% | -11.8 | ? | nt | 7.08µM*
CCCCC(=O)N/N=C/c1ccc(-c2ccc([N+](=O)[O-])cc2)o1 | ? | -14.2 | -1.2% | -1.6% | -2.7%
CC(=O)OCc1cnc(C)c2oc(=O)c(C(=O)Nc3ccc(F)cc3C)cc12 | -12.5% | 2.1 | 4.6% | -7.1% | -2.5%
O=C(Nc1ccc(C(=O)OCc2cc(=O)n3nc(C4CC4)sc3n2)cc1)c1cccc(Cl)c1 | -2.9% | 0.2 | 9.5% | -21.6% | 0.2%
CC(=O)Nc1ccc(S(=O)(=O)Nc2nc3ccccc3nc2Sc2nncn2C)cc1 | -5.0% | -1.6 | 3.2% | 10µM* | -15.6%
Cc1ccc(C23CC4CC(CC(C(=O)NC(C(=O)O)C(C)C)(C4)C2)C3)cc1 (configuration not stated) | -10.2% | -5.8 | nt | 0.0% | 1.3%
N#Cc1nc(-c2ccccc2Cl)oc1N1CCOCC1 | -7.3% | -32.4*! | -1.1% | -7.9% | -5.2%
Cc1cc(C)cc(CC2CC(=O)N(c3nc(C)cc(C)n3)C2=O)c1 (configuration not stated) | 5.62µM* | -0.2 | -1.1% | -3.9% | 0.7%
COc1ccc(Cn2c(SCc3ccc(C(=O)NCc4ccccc4F)cc3)nc3cccnc32)cc1 | -11.6% | -1.0 | 0.0% | -3.6% | -8.1%
Nn1cnnc1SCC(=O)Nc1ccc(C2CCCCC2)cc1 | 7.08µM* | -1.7 | -1.7% | 0.7% | 1.2%
O=[N+]([O-])c1cccc(-c2ccc(/C=N/NC(=S)Nc3cccc(F)c3)o2)c1 | -11.7% | -7.7 | 1.1% | 1.3% | 0.6%
O=C(NNc1ncnc2sccc12)c1ccc(Cl)cc1 | 3.7% | -9.8 | -1.0% | 4.1% | -1.0%
Cn1c(O)c(/C=C2\C=Nc3ccccc32)sc1=Nc1ccc(C(=O)O)cc1 | -6.1% | -35.1* | 1.0% | -4.6% | 3.7%
CC(C)c1cccc(-c2ccc3c(c2)S(=O)(=O)c2cccc(C(=O)NCc4ccccc4Cl)c2C3=O)c1 | nt | -5.6 | nt | 11.2µM* | 0.4%
Cc1ccnc(NC(=O)Nc2ccc3c(c2)N(C)C(=O)CS3)c1 | 4.3% | -2.3 | 0.1% | 25.1µM* | ?
O=C(COC(=O)C12CC3CC(CC(C3)C1)C2)Nc1ccc([N+](=O)[O-])cc1Br | -5.8% | 0.3 | 0.0% | -14.1% | -6.1%
Cc1csc2ncnc(NNC(=O)c3ccc(Cl)cc3)c12 | -7.8% | -0.5 | 35.5µM* | 3.5% | 0.9%
COC(=O)c1ccccc1COn1c(=O)c[n+]([O-])c2ccccc21 | -9.6% | 1.4 | ? | nt | ?
CCOc1ccccc1Nc1ncccc1C(=O)O | 0.1% | -1.4 | -1.0% | -5.9% | -2.3%
COc1ccc(C(=O)c2sc3nc(-c4ccccc4)ccc3c2N)cc1 | 0.2% | -2.0 | ? | 3.55µM* | ?
Cc1ccc(Nc2nc(-c3ccccc3)c(C(=O)Nc3cccnc3)s2)cc1C | nt | -6.6 | nt | nt | nt
SMILES | Anesthetic bind | LDHA inh | Epigenetic reg | Vif-A3F inh | Vif-A3G inh
O=C(NN=Cc1c(F)c(F)c(F)c(F)c1F)c1ccc(NS(=O)(=O)c2cccs2)cc1 | nt | -4.0 | nt | 0.3% | -3.0%
Cn1ccnc1Sc1nc2ccccc2nc1NS(=O)(=O)c1ccccc1 | -15.7% | -7.3 | 6.6% | 25.1µM* | -13.3%
NC(=S)N/N=C/c1ccc(-c2cccc([N+](=O)[O-])c2)o1 | ? | -3.0 | 15.8µM* | ? | -4.2%
C1=CC2CC1CC2CN1CCN(Cc2ccccc2)CC1 (configuration not stated) | -13.2% | -31.6* | -1.7% | nt | 0.0%
Cc1occc1C(=O)N/N=C/c1ccc(-c2ccccc2)cc1 | -9.8% | -0.9 | nt | 14.4% | 2.1%
CCOc1ccc(C(=O)Nc2cc(-c3nc4ccccc4[nH]3)ccc2Cl)cc1[N+](=O)[O-] | 7.1% | -2.7 | 1.5% | -1.8% | 12.6µM*
O=[N+]([O-])c1ccc(CNc2cccc(F)c2)s1 | ? | -5.7 | nt | 1.5% | -18.5%
O=C(O)C1(NS(=O)(=O)c2ccc(F)c(Cl)c2)CCCCC1 | -5.3% | 4.9 | -1.1% | -1.1% | -3.5%
Cc1ccc(NS(=O)(=O)c2ccc(C)c(C(=O)N3CCOCC3)c2)cc1 | -11.8% | -2.4 | nt | -6.0% | -0.1%
CCCc1ccc(-c2c(C)sc(N)c2C#N)cc1 | 35.5µM* | 2.0 | -0.2% | -2.6% | -0.1%
CCNC(=S)N(Cc1ccco1)Cc1cccs1 | nt | 10.1 | nt | nt | nt
COc1cccc(-c2ccc3c(N)c(C(=O)c4ccc(Cl)cc4)sc3n2)c1 | -8.3% | 1.3 | ? | ? | 10µM*
COc1ccc(/C=C(\C#N)c2nc(-c3cc4c(ccc5ccccc54)oc3=O)cs2)cc1O | 3.6% | -1.9 | 12.6µM* | -12.4% | -2.7%
O=C1c2cccc3c([N+](=O)[O-])c(O)cc(c23)C(=O)N1Nc1ccccc1 | -12.2% | 3.6 | 3.2% | 10µM* | ?
COc1ccc(C(=O)NCC(=O)OCC(=O)c2ccc3c(c2)OCCO3)cc1 | 12.6µM* | -2.1 | -0.4% | 5.9% | -4.7%
CCOC(=O)c1c(C)oc2c1c(/C=N/c1ccccn1)c(O)c1ccccc12 | nt | 11.9 | nt | nt | -4.0%
Cc1ccc(C(=O)NCC(=O)OCC(=O)c2ccc3c(c2)OCCO3)cc1C | 10µM* | -3.1 | -0.1% | nt | 0.2%
Cc1cccc(OCC(=O)OCc2cc(=O)n3nc(C4CCCCC4)sc3n2)c1 | 15.8µM* | 3.6 | 0.8% | -3.5% | 1.4%
CCn1c(O)c(/C=C2\C=Nc3ccccc32)sc1=Nc1ccccc1 | -19.0% | -7.1 | 8.2% | -10.7% | -7.3%
COc1ccc(NC(=O)CSc2ccc3c4c(cccc24)C(=O)c2ccccc2-3)cc1 | -5.4% | -5.1 | ? | 11.2µM* | ?
CCCCCN(Cc1ccc(F)cc1)C(=O)C(C)NC(N)=O (configuration not stated) | nt | -2.3 | nt | nt | nt
CC(=O)c1sc2nc(-c3cccs3)cc(C(F)(F)F)c2c1N | -6.1% | -1.9 | 15.8µM* | 5.01µM* | ?
O=C(O)c1ccc(-c2ccc(/C=N/Nc3ccc([N+](=O)[O-])cc3)o2)cc1 | -8.1% | -4.7 | ? | ? | 10µM*
O=C(Nc1c(-c2ccccc2)[nH][nH]c1=O)c1cccs1 | nt | 3.9 | nt | nt | nt

Screens (PubChem)
